Data: PubChem BioAssay (NCATS)
Records with an inconclusive call do not appear. Active and inactive are the calls of the source.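 The calls were made as follows, unless noted: active = compounds whose dose-response curve shows a full or clear partial loss of cell viability, called from curve shape rather than a numeric limit; inconclusive = weak partial curves or an effect only at the top dose; inactive = no dose-dependent loss of viability.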

Assay: Cell Viability - Jurkat (AID 426;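 active = dose-dependent loss of cell ATP signal giving a full or clear fitted curve, ranked by lower potency value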;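 also: cells exposed to compound for 40 hours at 37 °C before ATP read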)
Details: qHTS
Procedure, shortened: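 Jurkat (Clone E6-1) cells, 5000/well in complete medium, exposed to compounds for 40 hr at 37C; intracellular ATP measured by CellTiter-Glo luminescence after 20 min at room temperature. AC50 from Hill fits.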
Potency is read from the fitted curve at half-maximal effect.

Row | Compound | Potency
1 | CCCCCCCCCCCCOS(=O)(=O)O | > 92 µM (inactive)
2 | Nc1ccc(S(=O)(=O)Nc2nccs2)cc1 | > 92 µM (inactive)
3 | CCCCOC(=O)c1ccc(O)cc1 | > 92 µM (inactive)
4 | [Cl][In]([Cl])[Cl] | > 92 µM (inactive)
5 | O=C1c2c(O)cccc2Cc2cccc(O)c21 | > 92 µM (inactive)
6 | NC(=O)c1ncn([C@@H]2O[C@H](CO)[C@@H](O)[C@H]2O)n1 | > 92 µM (inactive)
7 | CC12CCC(CC1)C(C)(C)O2 | > 92 µM (inactive)
8 | O=C1O[C@H]([C@@H](O)CO)C(O)=C1O | > 92 µM (inactive)
9 | C[C@]12C[C@H](O)[C@H]3[C@@H](CCC4=CC(=O)CC[C@@]43C)[C@@H]1CC[C@@H]2C(=O)CO | > 92 µM (inactive)
10 | NCCNCCNCCN | > 92 µM (inactive)
11 | Cc1c(O)cccc1C(=O)N[C@@H](CSc1ccccc1)[C@H](O)CN1C[C@H]2CCCC[C@H]2C[C@H]1C(=O)NC(C)(C)C | 31.8 µM (active)
12 | Cc1cc2nc3c(=O)[nH]c(=O)nc-3n(C[C@H](O)[C@H](O)[C@H](O)CO)c2cc1C | > 92 µM (inactive)
13 | CC1(C)[C@@H]2CC[C@@]1(C)C(=O)C2 | > 92 µM (inactive)
14 | Cc1cc(CC(=O)O)n(C)c1C(=O)c1ccc(Cl)cc1 | > 92 µM (inactive)
15 | NCCNCCNCCNCCN | > 92 µM (inactive)
16 | COc1ccccc1O | > 92 µM (inactive)

Assay: Cell Viability - Hek293 (AID 427);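 also: cells exposed to compound for 40 hours at 37 °C before reading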
Details: qHTS
Procedure, shortened: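 qHTS, human embryonic kidney (adenovirus-transformed) cells; 40 hr cpd, 37 °C; CellTiter-Glo ATP luminescence. Norm: DMSO = 0, 100 uM tamoxifen = 100% inhibition. Hill-fit AC50.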

Row | Compound | Potency
17 | CCCCCCCCCCCCOS(=O)(=O)O | > 92 µM (inactive)
18 | Nc1ccc(S(=O)(=O)Nc2nccs2)cc1 | > 92 µM (inactive)
19 | CCCCOC(=O)c1ccc(O)cc1 | > 92 µM (inactive)
20 | [Cl][In]([Cl])[Cl] | > 92 µM (inactive)
21 | O=C1c2c(O)cccc2Cc2cccc(O)c21 | > 92 µM (inactive)
22 | CC12CCC(CC1)C(C)(C)O2 | > 92 µM (inactive)
23 | Oc1cccc(O)c1 | > 92 µM (inactive)
24 | COC(=O)C1=C(C)NC(C)=C(C(=O)OC)C1c1ccccc1[N+](=O)[O-] | > 92 µM (inactive)
25 | O=C1O[C@H]([C@@H](O)CO)C(O)=C1O | > 92 µM (inactive)
26 | C[C@]12C[C@H](O)[C@H]3[C@@H](CCC4=CC(=O)CC[C@@]43C)[C@@H]1CC[C@@H]2C(=O)CO | > 92 µM (inactive)
27 | NCCNCCNCCN | > 92 µM (inactive)
28 | Cc1c(O)cccc1C(=O)N[C@@H](CSc1ccccc1)[C@H](O)CN1C[C@H]2CCCC[C@H]2C[C@H]1C(=O)NC(C)(C)C | 24.4 µM (active)
29 | Cc1cc2nc3c(=O)[nH]c(=O)nc-3n(C[C@H](O)[C@H](O)[C@H](O)CO)c2cc1C | > 92 µM (inactive)
30 | CC1(C)[C@@H]2CC[C@@]1(C)C(=O)C2 | > 92 µM (inactive)
31 | Cc1cc(CC(=O)O)n(C)c1C(=O)c1ccc(Cl)cc1 | > 92 µM (inactive)
32 | NCCNCCNCCNCCN | > 92 µM (inactive)
33 | COc1ccccc1O | > 92 µM (inactive)
